# Measured values taken from PubChem BioAssay.
# Records with an inconclusive call do not appear. Calls of active or inactive are those of the source. Cut-off read from the data, not from the text of the source, unless noted: active = inhibition above about 30%; inactive = the rest.
# Columns and labels:
# [1] = reducers of endogenous Her2 protein level, primary screen, SKBR3 breast tumor cells, AlphaScreen, ATP viability (AID 461;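 active = Her2 level under about 52% in both replicate screens, with viability over 70% of control, limit read from the data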;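 for Her2 level: lower value means less Her2 protein in the cells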;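 for viability: percent of carrier control wells set as 100% viability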); conditions: 18-24 h, measured here: SKBR3 viability, ATP luminescence, at 10 µM
# [2] = molecular target: Receptor tyrosine-protein kinase erbB-2 (Homo sapiens) (UniProt P04626); test: as above; conditions: 18-24 h, at 10 µM, stronger effect = lower value
# [3] = SK-BR-3 cell growth inhibitors, pilot screen, 24 h, human (AID 572;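 active = viability at or below 10% of carrier control in both of two separate runs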;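 note: compound exposure lasted between 18 and 24 h rather than exactly 24 h; 100% = carrier-treated control wells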); conditions: SK-BR-3 viability, CellTiter-Glo luminescence, at 10 µM, stronger effect = lower value
# [4] = HUVEC growth inhibition – cell-based, human, primary screen (AID 575;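 active = viability at or below 30% in both replicate assays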;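 note: 100% = median of untreated cell wells with 0.1% DMSO on each plate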); conditions: HUVEC proliferation, CellTiter-Glo luminescence, 72 h; at 10 µM; stronger effect = lower value
# [5] = growth inhibitors of H69AR lung tumor, primary screen, human, duplicate replicates (AID 580;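 active = viability at or under a set limit in both replicates, limit being median viability minus 3 SD, cut at about 48% in these data, passing the limit was not always enough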;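 note: 100% = mean luminescence of untreated wells and 0% = no signal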); conditions: H69AR lung tumor cells viability, ATP luminescence, 72 h; at 10 µM; stronger effect = lower value
# [6] = reversal of MRP1-mediated doxorubicin resistance, pilot screen, H69AR cells, doxorubicin co-treatment (AID 601;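 active = viability loss from added drug above about 55%, and viability with drug at most 40%, in both replicates, limit read from the data, passing the limit was not always enough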); conditions: CellTiter-Glo, 72 h, at 10 µM; for differential viability (reversal): stronger effect = higher value
# [7] = 384-well plate pilot, post-Golgi transport modulator project, inhibition of yeast transport mutant growth (AID 636; in the data active = inhibition above about 31%); conditions: absorbance 615 nm, about 18 h, stronger effect = higher value
# [8] = growth suppression of yeast trafficking mutant, preliminary HTS, modulators of trafficking downstream of Golgi apparatus project, 1536-format plate, OD 615 nm (AID 637); conditions: yeast transport mutant growth, absorbance 615 nm, 18 h; stronger effect = higher value
# [9] = OD615 S. cerevisiae growth inhibition, permissive medium, pilot counter-assay, permissive growth control for S. cerevisiae lifespan shortening project (AID 705;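 active = growth inhibition above 25% in both replicates, a cutoff set 3 SD above the mean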); conditions: OD615, 24 h, at 10 µM, stronger effect = higher value
# [10] = Restrictive medium S. cerevisiae growth inhibition, OD615, pilot screen of yeast lifespan reduction project, restrictive growth control (AID 706;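 active = growth inhibition above a set limit, 3 SD over mean compound inhibition, in both replicates, cut at about 43% in these data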;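 note: modified DeaD lifespan yeast strain shifted to restrictive glucose medium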); conditions: OD615, 48 h, at 10 µM, stronger effect = higher value
# [11] = viability gain of MRP-1-high H69AR cells under doxorubicin, pilot screen, MRP-1 activator project, CellTiter-Glo, duplicate (AID 807;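 active = viability increase at or above a cutoff of the median across tested compounds plus 3 SD, cut at about 8.5% in these data, passing the limit was not always enough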;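 note: compound pretreatment 18-22 h then 72 h combined with doxorubicin; 0% = doxorubicin alone and 100% = vehicle without doxorubicin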); conditions: H69AR viability with doxorubicin, CellTiter-Glo luminescence; at 10 µM; stronger effect = higher value
# [12] = growth suppression of beta-catenin knockout HCT116, pilot screen, human colon tumor cells (AID 823;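 active = cell viability at or below a set limit in both duplicate runs, the limit being the all-compound median minus 4 SD, cut at about 23% in these data, passing the limit was not always enough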;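 note: 0% = wells killed by 20 µM Hyamine and 100% = untreated DMSO cell wells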); conditions: CellTiter-Glo, 60 h, at 10 µM, stronger effect = lower value
# [13] = inhibitors of the yeast RAM network, pilot screen, dse1pr::URA3 reporter, 5-FOA selection (AID 869;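 active = inhibition over a set limit, the all-compound mean plus 3 SD, in both replicate runs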;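 note: 0% = DMSO wells with no growth and 100% = 10 µM 1-NA-PP1 with full growth; RAM network block rescues cells from 5-FOA so hits raise OD615 growth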); conditions: S. cerevisiae dse1pr::URA3 5-FOA growth, OD615, 2 d; at 10 µM; stronger effect = higher value; strain carries analog-sensitive mutant Cbk1 kinase
# [14] = RAM signaling pathway blockade in yeast – S. cerevisiae, Pdr1DBD-CYC8 efflux-inhibited sensitized strain, primary screen (AID 1298;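 active = RAM network inhibition above 8.4% in each of two replicates, 3 SD over the compound average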;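 note: 0% = DMSO untreated cells without growth and 100% = 10 µM 1-NA-PP1 full growth; higher means more yeast growth rescued from 5-FOA killing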); conditions: S. cerevisiae cbk1-as DSE1-URA3 strain, 5-FOA growth OD615, 2 d; at 50 µM; stronger effect = higher value
# [15] = growth suppression of PTEN-deleted HCT116, pilot screen, cell-based, HCT116 clonal line, CellTiter-Glo (AID 824;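 active = viability at or below 27.92% in each of two runs, the all-compound median minus 4 SD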;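 note: 0% = 20 µM Hyamine control and 100% = vehicle cell control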); conditions: 60 h, at 10 µM, stronger effect = lower value
# [16] = H69AR cells + 2 uM doxorubicin, measured here: viability with 2 uM doxorubicin, stronger effect = lower value
# [17] = H69AR cells, compound alone cytotoxicity
# Receptor tyrosine-protein kinase erbB-2 (Homo sapiens), sequence (P04626 whole entry, looked up): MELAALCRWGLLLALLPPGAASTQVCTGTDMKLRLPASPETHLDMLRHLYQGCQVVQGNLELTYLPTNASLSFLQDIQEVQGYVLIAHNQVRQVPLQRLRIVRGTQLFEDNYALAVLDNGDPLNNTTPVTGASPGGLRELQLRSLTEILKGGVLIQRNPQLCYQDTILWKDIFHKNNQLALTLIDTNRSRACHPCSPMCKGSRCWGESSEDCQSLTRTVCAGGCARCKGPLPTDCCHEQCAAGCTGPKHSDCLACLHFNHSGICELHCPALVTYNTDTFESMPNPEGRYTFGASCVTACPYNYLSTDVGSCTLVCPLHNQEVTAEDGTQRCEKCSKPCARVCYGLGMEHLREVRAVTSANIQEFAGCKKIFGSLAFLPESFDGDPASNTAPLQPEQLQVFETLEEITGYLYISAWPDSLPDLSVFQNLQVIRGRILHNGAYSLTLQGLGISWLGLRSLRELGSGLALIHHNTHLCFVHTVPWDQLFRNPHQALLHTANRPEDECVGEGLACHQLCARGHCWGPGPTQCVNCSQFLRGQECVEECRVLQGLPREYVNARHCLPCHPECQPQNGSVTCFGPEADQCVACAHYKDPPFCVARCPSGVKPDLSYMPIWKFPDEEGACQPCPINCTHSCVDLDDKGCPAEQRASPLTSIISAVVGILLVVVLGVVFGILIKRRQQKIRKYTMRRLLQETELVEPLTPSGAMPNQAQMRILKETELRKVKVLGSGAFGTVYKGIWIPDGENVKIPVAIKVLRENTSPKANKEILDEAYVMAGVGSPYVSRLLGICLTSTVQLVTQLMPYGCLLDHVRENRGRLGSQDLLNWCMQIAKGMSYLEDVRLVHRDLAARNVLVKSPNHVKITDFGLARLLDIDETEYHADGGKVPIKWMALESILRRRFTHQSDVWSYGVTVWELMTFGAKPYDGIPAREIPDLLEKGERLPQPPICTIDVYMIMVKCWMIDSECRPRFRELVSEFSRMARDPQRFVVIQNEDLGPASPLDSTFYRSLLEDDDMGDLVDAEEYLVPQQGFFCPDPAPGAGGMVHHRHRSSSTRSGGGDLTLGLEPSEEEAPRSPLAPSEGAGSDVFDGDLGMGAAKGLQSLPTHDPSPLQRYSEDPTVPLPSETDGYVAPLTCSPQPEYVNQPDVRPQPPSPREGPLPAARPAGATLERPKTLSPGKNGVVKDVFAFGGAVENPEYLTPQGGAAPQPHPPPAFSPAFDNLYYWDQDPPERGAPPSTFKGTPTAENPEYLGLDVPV
SMILES,viability [1],Her2 level [2],viability [3],viability [4],viability [5],differential viability (reversal) ([6]; H69AR cells + 2 uM doxorubicin),"viability [6, 16]","viability [6, 17]",inhibition [7],inhibition [8],growth inhibition [9],growth inhibition [10],viability increase [11],viability [12],inhibition [13],RAM network inhibition [14],viability [15]
c1ccc(-c2nnc(CSc3nncs3)o2)cc1,104%,86.5% (inactive),104% (inactive),88.4% (inactive),106% (inactive),13.6% (inactive),92.9%,106%,-3.95% (inactive),-4.67% (inactive),-16% (inactive),8.37% (inactive),-0.84% (inactive),106% (inactive),1.01% (inactive),5.21% (inactive),
COC(=O)C1(C#N)C(c2ccccc2)C1(C(=O)OC)C(=O)OC (stereo not drawn),117%,90% (inactive),117% (inactive),105% (inactive),102% (inactive),11.3% (inactive),90.8%,102%,-3.47% (inactive),0.65% (inactive),-6.71% (inactive),-6.54% (inactive),-1.92% (inactive),77.4% (inactive),1.43% (inactive),2.51% (inactive),97.7% (inactive)
CCOC(=O)c1sc2nc(NC(=O)C(C)(C)C)sc2c1C,104%,75.5% (inactive),104% (inactive),62.8% (inactive),79.3% (inactive),11.9% (inactive),67.5%,79.3%,-3.73% (inactive),-4.59% (inactive),-1.74% (inactive),5.62% (inactive),-4.43% (inactive),74.5% (inactive),-0.52% (inactive),3.13% (inactive),74% (inactive)
CCOc1ccc(N(CC(=O)Nc2ccc(C)c(C)c2)S(=O)(=O)c2c(C)noc2C)cc1,101%,75% (inactive),101% (inactive),68.8% (inactive),53.8% (inactive),-14.4% (inactive),68.2%,53.8%,-0.13% (inactive),3.67% (inactive),0.98% (inactive),-5.67% (inactive),-6.26% (inactive),27.4% (inactive),1.85% (inactive),6.75% (inactive),
O=C(NCCC1=CCCCC1)C1CCN(S(=O)(=O)c2cccc3cccnc23)CC1,104%,96% (inactive),104% (inactive),89% (inactive),97% (inactive),-1.27% (inactive),98.2%,97%,-2.27% (inactive),-0.82% (inactive),6.61% (inactive),-0.115% (inactive),4.13% (inactive),93.3% (inactive),0.885% (inactive),1.51% (inactive),91.6% (inactive)
COc1ccccc1C(=O)NCCc1nc2ccccc2n1C,118%,83% (inactive),118% (inactive),119% (inactive),101% (inactive),5.79% (inactive),95%,101%,-6.76% (inactive),-3.67% (inactive),-20.8% (inactive),0.505% (inactive),0.02% (inactive),105% (inactive),2.54% (inactive),5.39% (inactive),
CC(=O)N(c1ccc(Br)cc1)C1C=CS(=O)(=O)C1 (stereo not drawn),100%,96% (inactive),100% (inactive),87.9% (inactive),88.8% (inactive),4.71% (inactive),84.1%,88.8%,-5.33% (inactive),1.5% (inactive),-6.33% (inactive),-16.4% (inactive),-0.84% (inactive),107% (inactive),2.17% (inactive),-0.25% (inactive),96% (inactive)
O=C(Nc1nncs1)c1ccccc1NS(=O)(=O)c1cccs1,99%,110% (inactive),99% (inactive),95.3% (inactive),90.2% (inactive),-3.62% (inactive),93.8%,90.2%,-4.86% (inactive),-11.2% (inactive),-20.1% (inactive),-10.1% (inactive),-1.16% (inactive),102% (inactive),2.67% (inactive),4.37% (inactive),
CC(=O)NC(CCS(C)(=O)=O)C(=O)Nc1cccc2ccccc12 (stereo not drawn),108%,102% (inactive),108% (inactive),94% (inactive),87.5% (inactive),-10.2% (inactive),97.7%,87.5%,-1.87% (inactive),-5.5% (inactive),-12.6% (inactive),-14.3% (inactive),-2.44% (inactive),103% (inactive),1.77% (inactive),8.64% (inactive),88.3% (inactive)
CNC(=O)C1C2C=CC3(O2)C1C(=O)N(C1CC1)C3C(=O)NCc1ccc(OC)cc1 (stereo not drawn),99.5%,84% (inactive),99.5% (inactive),91.9% (inactive),91.5% (inactive),-0.53% (inactive),92%,91.5%,-8.49% (inactive),-0.16% (inactive),-12.6% (inactive),1.86% (inactive),-1.49% (inactive),96.3% (inactive),0.115% (inactive),1.1% (inactive),
Cc1nc(NCc2ccc3c(c2)OCO3)c2oc3ccccc3c2n1,99%,104% (inactive),99% (inactive),60% (inactive),98.3% (inactive),-8.4% (inactive),107%,98.3%,-0.93% (inactive),-2.9% (inactive),-23.6% (inactive),-6.14% (inactive),-0.11% (inactive),82.7% (inactive),0.65% (inactive),3.7% (inactive),
CCc1ccc(N2CC(C(=O)OCC(=O)NC3CCS(=O)(=O)C3)CC2=O)cc1 (stereo not drawn),100%,112% (inactive),100% (inactive),98.6% (inactive),103% (inactive),3.14% (inactive),99.5%,103%,3.12% (inactive),7.54% (inactive),-17% (inactive),1.96% (inactive),1.23% (inactive),96.5% (inactive),0.795% (inactive),3.33% (inactive),
Cc1ccccc1-n1c(Cn2c(=O)sc3ccccc32)nnc1SCC(N)=O,96.5%,94.5% (inactive),96.5% (inactive),92.3% (inactive),84.8% (inactive),6.29% (inactive),78.6%,84.8%,-6.27% (inactive),-1.97% (inactive),-3.65% (inactive),-3.06% (inactive),1.68% (inactive),107% (inactive),0.455% (inactive),4.35% (inactive),106% (inactive)
COc1ccccc1N1CCN(CC(O)c2ccc3cc[nH]c3c2)CC1 (stereo not drawn),99%,112% (inactive),99% (inactive),95.6% (inactive),88.8% (inactive),11.4% (inactive),77.4%,88.8%,-3.33% (inactive),2.46% (inactive),3.54% (inactive),5.26% (inactive),-4.68% (inactive),60.7% (inactive),1.87% (inactive),1.54% (inactive),61.7% (inactive)
COc1ccccc1N1CCN(c2cc(=O)n(Cc3ccc(F)cc3)c(=O)[nH]2)CC1,99%,68.5% (inactive),99% (inactive),44.1% (inactive),12.1% (active),-38% (inactive),50.1%,12.1%,0% (inactive),9.17% (inactive),-0.995% (inactive),0.535% (inactive),-5.11% (inactive),33.6% (inactive),1.02% (inactive),2.69% (inactive),
COc1cccc(C2C(C(N)=O)=C(C)Nc3nc(CCCO)nn32)c1OC (stereo not drawn),102%,103% (inactive),102% (inactive),93.8% (inactive),96.4% (inactive),-1.08% (inactive),97.5%,96.4%,0.93% (inactive),-3.67% (inactive),-8.7% (inactive),14.1% (inactive),-0.88% (inactive),105% (inactive),0.085% (inactive),0.27% (inactive),104% (inactive)
Cc1[nH]nc2c1C(C1CC=CCC1)C(C#N)=C(N)O2 (stereo not drawn),102%,80% (inactive),102% (inactive),63.5% (inactive),96% (inactive),0.85% (inactive),95.1%,96%,0.65% (inactive),-9.17% (inactive),1.72% (inactive),1.64% (inactive),-5.29% (inactive),17.6% (active),3.08% (inactive),-0.5% (inactive),
CCOc1ccc(NC(=O)CSc2nccn2C)cc1,103%,85.5% (inactive),103% (inactive),82.7% (inactive),99.7% (inactive),6.7% (inactive),93%,99.7%,-4.34% (inactive),0.83% (inactive),-14.8% (inactive),-9.37% (inactive),-1.79% (inactive),106% (inactive),2.29% (inactive),7.99% (inactive),
CC(C)C(NC(=O)c1ccc(S(=O)(=O)N2CCOCC2)cc1)c1nc2ccccc2[nH]1 (stereo not drawn),104%,94.5% (inactive),104% (inactive),72.5% (inactive),82.2% (inactive),-2.94% (inactive),85.2%,82.2%,1.95% (inactive),-2.95% (inactive),-13.7% (inactive),-12.6% (inactive),-5.63% (inactive),100% (inactive),2.71% (inactive),6.44% (inactive),
CCOCCCNC(=O)C(c1ccc(C)cc1)N(Cc1ccc2c(c1)OCO2)C(=O)c1cnccn1 (stereo not drawn),98%,102% (inactive),98% (inactive),103% (inactive),98.7% (inactive),-0.27% (inactive),98.9%,98.7%,-5.34% (inactive),2.38% (inactive),-5.46% (inactive),3.09% (inactive),-2.67% (inactive),93.8% (inactive),1.83% (inactive),5.34% (inactive),
